Several values for one entry are separate records, joined by “and”; a condition that tells them apart may be missing. Equal values may be shown once. Records with an inconclusive call do not appear. A call without a number means that no potency is given here. A number with no mark means an inactive call. Activity calls are given as the source filed them. Unless noted, the call rests on the fitted dose curve; in most records, active means well fitted curve in the direction sought with a large enough effect; inconclusive means small, poorly fitted or top-dose-only effect, or another doubt; inactive means no such curve, though single readings can be large; an effect the other way counts as inactive or inconclusive.
Columns and labels:
[1] = target: Cellular tumor antigen p53 (Homo sapiens) (UniProt P04637); assay: Primary qHTS for small molecule compounds that upregulate eGFP-tagged delta133p53alpha (in N-terminal) cells. (AID 2060322); details: NCI-H358 eGFP-delta133p53alpha fluorescence, 24 h; activation: stronger effect = higher value; further: nearly all actives have a fitted effect of over 75% in size; further: potency means the concentration at half of the fitted maximal effect
Cellular tumor antigen p53 (Homo sapiens), sequence (P04637 whole entry, looked up): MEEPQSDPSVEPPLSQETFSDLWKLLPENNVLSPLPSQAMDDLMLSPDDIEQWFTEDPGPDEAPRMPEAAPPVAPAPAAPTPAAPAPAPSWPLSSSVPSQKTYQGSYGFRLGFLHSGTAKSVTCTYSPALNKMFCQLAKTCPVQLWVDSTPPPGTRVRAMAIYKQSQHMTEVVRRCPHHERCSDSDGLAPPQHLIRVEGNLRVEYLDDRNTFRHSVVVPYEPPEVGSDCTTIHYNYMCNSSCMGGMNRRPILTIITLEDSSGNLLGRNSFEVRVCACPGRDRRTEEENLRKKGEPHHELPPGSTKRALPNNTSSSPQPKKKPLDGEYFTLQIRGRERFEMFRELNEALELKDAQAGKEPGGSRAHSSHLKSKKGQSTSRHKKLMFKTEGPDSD
Procedure, shortened: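 NCI-H358 cells pre-induced 24 h with 10 ng/ml doxycycline to express N-terminal eGFP-delta133p53alpha, then dosed 24 h at 37C without doxycycline; fixed, Hoechst-stained, GFP intensity by laser scanning cytometry, normalized to DMSO (0%) and 57.5 uM 5-azacytidine (100%).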

[2] = target: Cellular tumor antigen p53 (Homo sapiens) (UniProt P04637); assay: Primary qHTS for small molecule compounds that upregulate eGFP-tagged delta133p53alpha (in C-terminal) cells. (AID 2060324); details: NCI-H358 delta133p53alpha-eGFP (C-terminal tag), GFP fluorescence imaging, 24 h; series mostly up to 57.5 µM; further: potency means the concentration at half of the fitted maximal effect
Procedure, shortened: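 NCI-H358 cells with doxycycline-inducible D133p53a-eGFP (C-terminal tag), pre-induced 24 h with 100 ng/ml doxycycline, plated 800/well in doxycycline-free medium and treated 24 h at 37 °C with compound titrations. Cells were then fixed and Hoechst-stained, and GFP intensity was read by laser scanning cytometry.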

[3] = target: Aldehyde dehydrogenase, mitochondrial (Homo sapiens) (UniProt P05091); assay: qHTS for Inhibitors of the Aldehyde Dehydrogenase Family (ALDH2) Validation screens (AID 2061302; active means well fitted inhibition curve with a large enough effect; title and protocol of this record describe different tests; further: potency means the concentration at half of the fitted maximal effect); details: ALDH inhibition qHTS; series mostly up to 42.6 µM
[4] = target: Retinaldehyde dehydrogenase 3 (Homo sapiens) (UniProt P47895); assay: qHTS for Inhibitors of the Aldehyde Dehydrogenase Family (ALDH1A3) Validation screen (AID 2061312); details: ALDH1A3 enzyme inhibition qHTS validation, fluorescence; series mostly up to 84.7 µM; further: nearly all actives have a fitted effect of over 45% in size

| SMILES | activation [1] | Potency [2] | Potency [3] | Potency [4] | Potency [1] |
| --- | --- | --- | --- | --- | --- |
| O=c1ccn([C@@H]2O[C@H](COP(=O)(O)OP(=O)(O)O)[C@@H](O)[C@H]2O)c(=O)[nH]1 | -29.5% | inactive | inactive | inactive |  |
| N[C@H](C(=O)O)[C@H](Cc1ccccc1)C(=O)O | 1.24% | inactive | inactive | inactive |  |
| NC1=NCC2c3ccccc3Cc3ccccc3N12 (configuration not stated) | -14.2% and -12.4% | inactive | inactive | inactive |  |
| COC(=O)C(N)Cc1ccc(Cl)cc1 (configuration not stated) | -12% | inactive | inactive | inactive |  |
| NCCNS(=O)(=O)c1cccc2c(Cl)cccc12 | -38% | inactive | inactive | inactive |  |
| CN(C)CCCN1c2ccccc2Sc2ccccc21 | 2.51% and 16.3% | inactive | inactive | inactive |  |
| O=c1n(CCCN2CCN(c3cccc(Cl)c3)CC2)nc2ccccn12 | -7.53% and 33.4% and -0.284% | inactive | inactive | inactive |  |
| CN1C(=O)CC[C@H]1c1cccnc1 | -11.7% and 28% | inactive | inactive | inactive |  |
| Nc1ncnc2c1nc(Br)n2C1OC2COP(=O)(O)O[C@@H]2C1O (some centres not stated) | -6.56% | inactive | inactive | inactive |  |
| CSc1nc(N)c2ncn([C@@H]3O[C@H](COP(=O)(O)OP(=O)(O)OP(=O)(O)O)[C@@H](O)[C@H]3O)c2n1 | 7.61% | inactive | inactive | inactive |  |
| COc1ccccc1N1CCN(CCCCNC(=O)c2ccc3ccccc3c2)CC1 | -23% | inactive | inactive | inactive |  |
| CSc1nc(N)c2ncn([C@@H]3O[C@H](COP(=O)(O)OP(=O)(O)O)C(O)[C@H]3O)c2n1 (some centres not stated) | -2.39% | inactive | inactive | inactive |  |
| Cc1nc(N=Nc2ccc(S(=O)(=O)O)cc2S(=O)(=O)O)c(COP(=O)(O)O)c(C=O)c1O | -9.78% | inactive | inactive | inactive |  |
| Cc1cccc(C)c1OCC(C)N (configuration not stated) | 8.37% and -22.7% | inactive | inactive | inactive |  |
| Oc1cc(O)c2c(c1)O[C@H](c1ccc(O)c(O)c1)[C@@H](O)C2 | -7.14% | inactive | inactive | inactive |  |
| O=c1onc2n1-c1cc(Br)ccc1OC2 | -18.5% | inactive | inactive | inactive |  |
| CC(N)(C(=O)O)c1ccc(C(=O)O)cc1 (configuration not stated) | 7.46% | inactive | inactive | inactive |  |
| Clc1cccc(Cl)c1NC1=NCCN1 | -3.23% and -7.34% and -13.7% | inactive | inactive | inactive |  |
| CC(=O)C(C)=O | -5.18% | inactive | inactive | inactive |  |
| CCN(CC)CCOC(=O)c1ccc(N)cc1 | -14.2% and -16.3% | inactive | inactive | inactive |  |
| C[C@H](CS)C(=O)N1CCC[C@H]1C(=O)O | 1.67% and -24.1% | inactive | inactive | inactive |  |

| SMILES | activation [1] | Potency [2] | Potency [3] | Potency [4] | Potency [1] |
| --- | --- | --- | --- | --- | --- |
| CC(=O)N[C@@H](CS)C(=O)O | 11.9% and -21.2% | inactive | inactive | inactive |  |
| COc1cc(C(O)CO)ccc1OS(=O)(=O)O (configuration not stated) | 5.13% | inactive | inactive | inactive |  |
| COC(=O)[C@@H](N)Cc1ccc(O)c(O)c1 | 2.51% and -29.9% | inactive | inactive | inactive |  |
| CCCn1c(=O)c(C)cn2nc(N)nc12 | -37.9% | inactive | inactive | inactive |  |
| COc1ccc(-c2cc(=O)c3c(O)c(OC)c(OC)cc3o2)cc1O | 37.1% | inactive | inactive | inactive |  |
| O=C(O)CP(=O)(O)O | -13% and 17.7% | inactive | inactive | inactive |  |
| CCCCC1C(=O)N(c2ccccc2)N(c2ccccc2)C1=O | 10% and 16.7% | inactive | inactive | inactive |  |
| CC(C)(C=O)Cc1cc(C(C)(C)C)c(O)c(C(C)(C)C)c1 | -15.2% | inactive | inactive | inactive |  |
| Cc1ccc(S(=O)(=O)/C=C/C#N)cc1 |  | 30.1 µM (active) | 0.398 µM (active) | inactive | 30.1 µM (active) |
| CC(N)C(=O)OC(C)(C)Cc1ccc(Cl)cc1 (configuration not stated) | 19.8% and -28.1% | inactive | inactive | inactive |  |
| NCCCCN=C(N)N | -3.8% | inactive | inactive | inactive |  |
| Cc1cc(NC(=O)Nc2ccc3c(ccn3C)c2)sn1 | 51% | inactive | inactive | inactive |  |
| CN(C)c1nc(N)c(C(=O)N=C(N)N)nc1Cl | -52.6% | inactive | inactive | inactive |  |
| CN[C@H](CC(=O)O)C(=O)O | -12.8% | inactive | inactive | inactive |  |
| Nc1nc2c(ncn2[C@@H]2O[C@H](CO)[C@@H](O)[C@@H]2O)c(=O)[nH]1 | -6.66% | inactive | inactive | inactive |  |
| c1ccc(-c2ccccn2)nc1 | -21.2% | inactive | inactive | inactive |  |
| CC(C)(NS(=O)(=O)c1ccc(Oc2ccc(F)cc2)cc1)C(=O)NO | -8.16% | inactive | inactive | inactive |  |
| Nc1nc(SCc2ccc([N+](=O)[O-])cc2)c2ncn([C@@H]3O[C@H](CO)[C@@H](O)[C@H]3O)c2n1 | -3.28% | inactive | inactive | inactive |  |
| CN1[C@@H](CC(=O)c2ccccc2)CCC[C@H]1C[C@H](O)c1ccccc1 | 1.49% | inactive | inactive | inactive |  |
| NCCS(=O)O | -4.42% | inactive | inactive | inactive |  |
| CN(C)CC/C=C1\c2ccccc2COc2ccccc21 | -10.9% and -21.6% | inactive | inactive | inactive |  |

| SMILES | activation [1] | Potency [2] | Potency [3] | Potency [4] | Potency [1] |
| --- | --- | --- | --- | --- | --- |
| CCN1CCCC1CNC(=O)c1cc(S(N)(=O)=O)ccc1OC (configuration not stated) | 8% and -7.28% | inactive | inactive | inactive |  |
| COc1cc(OC)cc(-c2cc3cnc(N)nc3nc2NC(=O)NC(C)(C)C)c1 | 5.06% | inactive | inactive | inactive |  |
| CC1C(=O)N(C)C(=O)c2nc[nH]c21 (configuration not stated) | -19.1% | inactive | inactive | inactive |  |
| NC(N)=NC(N)=Nc1ccccc1 | -1.81% | inactive | inactive | inactive |  |
| Cc1nc2c(OCc3ccccc3)cccn2c1CC#N | 7.44% | inactive | inactive | inactive |  |
| OC(CN1CCC(Cc2ccc(F)cc2)CC1)c1ccc(Cl)cc1 (configuration not stated) | 5.08% and 40.7% | inactive | inactive | inactive |  |
| N[C@H](C(=O)O)c1cc(O)cc(O)c1 | -2.9% | inactive | inactive | inactive |  |
| Nc1nc(N)c2nc(-c3ccccc3)c(N)nc2n1 | -26.6% and -1.16% | inactive | inactive | inactive |  |
| N[C@@H](COP(=O)(O)O)C(=O)O | -2.51% and -5.8% | inactive | inactive | inactive |  |
| COc1ccc(-c2ccc(N)[n+](CCCC(=O)O)n2)cc1 | -20% | inactive | inactive | inactive |  |
| CO/N=C(\C(=O)N[C@@H]1C(=O)N2C(C(=O)O)=C(COC(C)=O)CS[C@H]12)c1csc(N)n1 | 2.44% | inactive | inactive | inactive |  |
| CCOC(=O)C1=C(C)NC(C)=C(C(=O)OC)C1c1cccc(Cl)c1Cl (configuration not stated) | 16.4% and -13.8% | inactive | inactive | inactive |  |
| C[C@]12CCC(=O)C=C1CC[C@@H]1[C@@H]2C(=O)C[C@@]2(C)[C@H]1CC[C@]2(O)C(=O)CO | 0.837% and -9.81% | inactive | inactive | inactive |  |
| CC(C)C[C@H](NC(=O)[C@H](O)[C@H](N)Cc1ccccc1)C(=O)O | 3.56% | inactive | inactive | inactive |  |
| Nc1nc(Nc2ccccc2)nc2c1ncn2[C@@H]1O[C@H](CO)[C@@H](O)[C@H]1O | 8.56% | inactive | inactive | inactive |  |
| CC[C@@H](C)[C@H]1O[C@]2(CC[C@H]1C)C[C@@H]1C[C@@H](CC=C(C)[C@@H](O[C@H]3C[C@H](OC)[C@@H](O[C@H]4C[C@H](OC)[C@@H](O)[C@H](C)O4)[C@H](C)O3)[C@@H](C)C=CC=C3CO[C@@H]4[C@H](O)C(C)=C[C@@H](C(=O)O1)[C@]34O)O2 | -12.1% | inactive | inactive | inactive |  |
| COc1cccc(OC)c1OCCNCC1COc2ccccc2O1 (configuration not stated) | 7.71% | inactive | inactive | inactive |  |
| Nc1ccc(S(=O)(=O)Nc2ccnn2-c2ccccc2)cc1 | 12.6% and 48.1% and -20.4% | inactive | inactive | inactive |  |
| NC(N)=NC(=O)Cc1c(Cl)cccc1Cl | -18.6% and -5.21% | inactive | inactive | inactive |  |
| CCCCCCCCCCCCCCC[C@H](O)[C@H](N)CO | 14.1% | inactive | inactive | inactive |  |
| NC(N)=NC(N)=Nc1cccc(Cl)c1 | -3.06% | inactive | inactive | inactive |  |

From PubChem BioAssay (NCATS)
